The whole screen tested about 340,000 compounds, of which about 12,000 (3.5%) were called active. Another 18% or so got no clear call; they are omitted. The sample as a whole holds a higher share of actives than the screen did. A number with no mark means an inactive call. Calls follow the shape of the dose curve; as a rule, active = well fitted inhibition curve with a large enough effect; inconclusive = small, poorly fitted or top-dose-only effect, or another doubt; inactive = no such curve, though single readings can be large or run the other way.
Experiment: qHTS Assay for Inhibitors of Hepatitis C Virus (HCV)
Conditions: Huh7.5.1 HCVcc-Cre infection, luciferase reporter, 44 h; series mostly up to 41.8 µM; activity change, negative = inhibition: at the top concentration
Procedure, shortened: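 A cell-based infection assay in which seeded cells (1,000 per well) receive test compound after 4 h, are inoculated with HCVcc-Cre at approximately 0.5 moi, and are incubated 44 h before luminescence detection.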
% is scaled to controls: 0 for no effect and ±100 for the full control effect; potency is read from the fitted curve at half-maximal effect.

Compared with CC1CCCCN1CCCNC(=O)Cn1ncc2c([nH]c3ccccc32)c1=O (configuration not stated), CCC1CCCCN1CCCNC(=O)Cn1nc(-c2ccccc2)ccc1=O (configuration not stated) is lower in “activity change, negative = inhibition” value: 12.5% for the first, 5.92% for the second.

Compared with CC(C)N(C(=O)CN1CCN(S(=O)(=O)c2ccc(Br)s2)CC1)C(C)C, Cc1ccc(S(=O)(=O)N2CCC(C(=O)N3CCCCCCC3)CC2)cc1 is higher in “activity change, negative = inhibition” value: 8.62% for the first, 19.1% for the second.

First: Cc1ccc(/C=C/C(=O)OCC(=O)Nc2cccnc2Cl)cc1
Second: Cc1ccc(OCC(=O)Nc2ccccc2C(=O)NC2CC2)cc1
The “activity change, negative = inhibition” value of the first is higher: -7.92% for the first, -22% for the second.

Compared with c1ccc(CSCCc2ccncc2)cc1, O=C1NC(=O)C(CCc2ccccc2)(c2ccccc2)N1 (configuration not stated) is higher in “activity change, negative = inhibition” value: -1.66% for the first, -0.263% for the second.

Going from O=[N+]([O-])c1cc(C(F)(F)F)ccc1NCCc1ccncc1 to O=C(Nc1ccccc1)Nc1ccc(C(F)(F)F)cn1, the “activity change, negative = inhibition” value falls from -0.741% to -9.65%.

Going from CC(C)CC(N=C1NC(C)(C)Cc2ccccc21)C(=O)O (configuration not stated) to CC1(C)Cc2ccccc2-c2[nH]c(=S)[nH]c(=O)c21, the “activity change, negative = inhibition” value rises from 11% to 25.9%.

Going from CN(CC(=O)NCCc1ccc(F)cc1)CC(=O)Nc1ccc(F)c(F)c1F to Cc1c(NC(=O)CN(C)CC(=O)Nc2ccc(F)c(F)c2F)c(=O)n(-c2ccccc2)n1C, the “activity change, negative = inhibition” value rises from -17% to 2.52%.

Going from O=c1[nH]c(N2CCN(Cc3ccc4c(c3)OCO4)CC2)nc2c1CCCC2 to CC(C)(C)n1nnnc1C(c1ccc(F)cc1)N1CCN(Cc2ccc3c(c2)OCO3)CC1 (configuration not stated), the “activity change, negative = inhibition” value falls from 2.31% to -0.102%.

First: Cc1c(CN2CC[C@@H](N3CCN(c4ccccn4)CC3)[C@H](O)C2)[nH]c2ccc(F)cc12
Second: Cc1ccccc1OCC(O)CN1CCN(c2ccccn2)CC1 (configuration not stated)
The “activity change, negative = inhibition” value of the first is lower: -28.5% for the first, 1.82% for the second.

Going from Cc1cc(C)n2nc(C(=O)OC(C)C(=O)c3cc(C)c(C)cc3C)nc2n1 (configuration not stated) to COC(=O)c1nc(NC(=O)c2ccc(C(C)(C)C)cc2)n[nH]1, the “activity change, negative = inhibition” value rises from 3.37% to 17.8%.

Going from CCC(C)N(C(=O)Cn1nc(C)c([N+](=O)[O-])c1C)C1CCS(=O)(=O)C1 (configuration not stated) to Cc1c(Cl)c([N+](=O)[O-])nn1CCCC(=O)Nc1cc(Cl)ccc1Cl, the “activity change, negative = inhibition” value falls from 35.7% to -20.9%.

Going from Cc1nccn1CC(=O)N/N=C/c1ccc(O)c(O)c1 to Cc1nn(C)cc1/C=N/NC(=O)c1sc2ccccc2c1Cl, the “activity change, negative = inhibition” value falls from 11.8% to -3.97%.

Going from CC(=O)Nc1ccc(C(=O)NNC(=O)CCCCC(=O)NNC(=O)c2ccc(NC(C)=O)cc2)cc1 to COc1ccc(-c2ccc3nnc(SCC(=O)Nc4ccc(NC(C)=O)cc4)n3n2)cc1, the “activity change, negative = inhibition” value falls from 10.3% to -24.5%.

Going from CCCCN1C(N)=NC[C@@H]1Cc1ccccc1 to Nc1cc(=O)n(Cc2ccccc2)c(=O)n1Cc1ccccc1, the “activity change, negative = inhibition” value rises from 14% to 19.8%.

Compared with CC[C@]12c3[nH]c4ccc(Cl)cc4c3CCN1C(=O)[C@@H](CC(=O)NCCCOC)C[C@@H]2C(=O)N1CCN(C(=O)C2CC2)CC1, CCN(CC(=O)Nc1cc(Cl)ccc1C)C(=O)CN1C(=O)NC2(CCCC2)C1=O is higher in “activity change, negative = inhibition” value: -19.7% for the first, 14% for the second.

Going from C=CC[C@@H](CC(=O)N[C@@H](CO)Cc1ccccc1)C(=O)NCCOC(=O)[C@@H](CC=C)CC(=O)OC(C)(C)C to CC(C)(C)OC(=O)C[C@@H]1C/C=C\C[C@H](CC(=O)N[C@@H](CO)Cc2ccccc2)C(=O)N[C@H](Cc2ccccc2)COC1=O, the “activity change, negative = inhibition” value falls from 21.7% to -11.5%.

Compared with O=C1CN(C(=O)COC(=O)/C=C/c2ccc(F)cc2)c2ccccc2N1, O=C(CSc1nc2ccccc2c(=O)n1CCCO)N1CCc2ccccc21 is lower in “activity change, negative = inhibition” value: 3.6% for the first, -6.38% for the second.

Going from O=C(CSc1nc2[nH]ncc2c(=O)n1-c1ccccc1)N1CCCc2ccccc21 to Cc1ccc(-n2c(SCC(=O)N3c4ccccc4Sc4ccccc43)nnc2-c2ccncc2)cc1, the “activity change, negative = inhibition” value rises from -4.01% to 7.58%.

First: O=C(COC(=O)COc1ccccc1F)Nc1cccc(S(=O)(=O)N2CCCCC2)c1
Second: Nc1cc(N)nc(SCC(=O)Nc2cccc(S(=O)(=O)N3CCCCC3)c2)n1
The “activity change, negative = inhibition” value of the first is higher: 2.99% for the first, 0.0012% for the second.

First: COCCn1cnnc1SCC(=O)Nc1cccc(S(=O)(=O)N2CCCCC2)c1
Second: Cn1nnnc1SCC(=O)Nc1cccc(S(=O)(=O)N2CCCCC2)c1
The “activity change, negative = inhibition” value of the first is lower: -6.89% for the first, 8.59% for the second.

Going from Nc1ncnc2c1ncn2[C@@H]1O[C@H](CNCc2cccn2-c2nccs2)[C@@H](O)[C@H]1O to CN[C@H](C(=O)NC[C@H]1O[C@@H](n2cnc3c(N)ncnc32)[C@H](O)[C@@H]1O)[C@@H](C)OCc1ccccc1, the “activity change, negative = inhibition” value rises from 7.72% to 49.9%.

Going from NC(=O)c1ccsc1NC(=O)COC(=O)COc1ccc(C=O)cc1 to Cc1ccsc1C(=O)NNC(=O)COc1ccc(Br)cc1, the “activity change, negative = inhibition” value rises from -1.1% to 19.3%.

Compared with CCOC(=O)/C=C/c1ccc(C(F)(F)F)cc1S(=O)(=O)NC(C)(C)C, CCn1nc(C(=O)NNS(=O)(=O)c2cc(/C=C/C(=O)O)cc(OC)c2OC)c2ccccc2c1=O is lower in “activity change, negative = inhibition” value: 4.83% for the first, -16.4% for the second.

Going from CCCCN1C(=O)C(=O)N(CC(=O)Nc2cccc(C(C)=O)c2)C1=O to Cc1ccc(NC(=O)C2CCCN2C(=O)OCc2ccccc2)cc1C (configuration not stated), the “activity change, negative = inhibition” value falls from 11.1% to -3.3%.

Compared with CC(C)Cc1nnc(NC(=O)CCNC(=O)c2ccccc2Cl)s1, CCc1nnc(NC(=O)C2CCN(C(=O)c3ccccc3C)CC2)s1 is higher in “activity change, negative = inhibition” value: 7.34% for the first, 14.9% for the second.

Compared with COc1ccc(-c2nnc(-c3ccc4ccccc4c3)o2)cc1, COc1cccc(-c2nc3cc(C)ccc3o2)c1 is higher in “activity change, negative = inhibition” value: 7.69% for the first, 15.5% for the second.

Compared with CCOc1ccc(S(=O)(=O)Nc2ccc(C(=O)NCCCN3CCCC3=O)cc2)cc1, COC(=O)c1ccc(CSc2ccc(S(=O)(=O)N3CCCCC3)cn2)cc1 is lower in “activity change, negative = inhibition” value: -0.358% for the first, -14.1% for the second.

Going from Cc1cccc(NC(=O)c2sc3nc4c(c(-c5ccco5)c3c2N)CCC4)c1 to CCOC(=O)c1sc2nc(SC)nc(-c3ccccc3)c2c1N, the “activity change, negative = inhibition” value rises from -12.9% to -1.48%.

Going from O=C(N/N=C/c1ccc2c(c1)OCO2)c1ccc(Cn2cc([N+](=O)[O-])cn2)o1 to Cc1ccc2nc(-c3ccccn3)cc(C(=O)Nc3ccc4c(c3)OCO4)c2c1, the “activity change, negative = inhibition” value falls from 5.24% to -30%.

Going from O=C(O)c1ccccc1N=N/C(=N/Nc1cc(S(=O)(=O)O)ccc1O)c1ccccc1 to Cc1ccc(S(=O)(=O)N(C)C)cc1NC(=O)C1Cc2ccccc2CN1C(=O)c1ccco1 (configuration not stated), the “activity change, negative = inhibition” value rises from 3.51% to 6.19%.

Compared with CN(C)CCN(C(=O)CN1C(=O)c2ccccc2C1=O)c1nc2cc3c(cc2s1)OCCO3, CCOc1ccc2ccccc2c1/C=N/NC(=O)c1c(C)cc(C)[nH]c1=O is lower in “activity change, negative = inhibition” value: 12.9% for the first, -20.3% for the second.

Compared with Cc1ccc2nc(-c3ccncc3)cc(C(=O)Nc3ccncc3)c2c1, Cc1ccccc1-n1c(SCC(=O)NCc2cccs2)nnc1-c1ccncc1 is lower in “activity change, negative = inhibition” value: 5.09% for the first, -5.89% for the second.

First: COc1cc(C2C(C(=O)c3cccs3)=C(O)C(=O)N2CCN2CCOCC2)ccc1OCCC(C)C (configuration not stated)
Second: COc1ccc(-c2nc3cc([N+](=O)[O-])ccc3o2)cc1OC
The “activity change, negative = inhibition” value of the first is lower: 3.65% for the first, 13.9% for the second.

Compared with Cc1c[n+]([O-])ccc1[N+](=O)[O-], Cc1ccc(S(=O)(=O)N2CCN(C(=O)c3ccc(-n4cncn4)c([N+](=O)[O-])c3)CC2)cc1 is higher in “activity change, negative = inhibition” value: -10.3% for the first, -1.61% for the second.

Going from OCC1(CO)CC2(C1)CC(CO)(CO)C2 to Cc1cccc(C)c1OCC(O)CN1CCCCC1 (configuration not stated), the “activity change, negative = inhibition” value falls from 3.43% to -1.28%.

Going from CC1CCCCC1NC(=O)COc1ccc(C#N)cc1 (configuration not stated) to CC1CCCC(C)N1C(=O)COC(=O)COc1ccccc1C#N (configuration not stated), the “activity change, negative = inhibition” value falls from 11.6% to 0.641%.

Going from O=C(CC1SCCNC1=O)Nc1ccc(Cl)c(Cl)c1 (configuration not stated) to Cc1ccc(NC(=O)C/C(N)=N/O)cc1Cl, the “activity change, negative = inhibition” value falls from 13.4% to -10.7%.

First: Cc1cccc(NC(=O)c2cccnc2Cl)n1
Second: Cc1cc(NC(=O)CSc2nnnn2-c2ccc(F)cc2)no1
The “activity change, negative = inhibition” value of the first is lower: -2.06% for the first, 16.5% for the second.

Compared with CC(C)(c1ccccc1)c1ccc(OCCN)cc1, Cc1cc(C)n(CC(O)COc2ccc(C(C)(C)C)cc2)n1 (configuration not stated) is higher in “activity change, negative = inhibition” value: -16.6% for the first, 12.2% for the second.

Going from Cc1ccc(C(=O)NCC(=O)NC2CC2)cc1 to O=C(CSc1nnnn1-c1ccccc1)NCc1ccco1, the “activity change, negative = inhibition” value falls from 15.4% to -12.8%.

For CCCn1c2ccccc2c2cnn(CC(=O)NCCCN3CCCCC3CC)c(=O)c21 (configuration not stated), the Potency was 11.2 µM (active).
In the case of CC(C)(C)c1ccc(SCCc2ccncc2)cc1, the Potency is reported as 8.91 µM (active).
In the case of CC1(C)Cc2ccccc2/C(=C/C(=O)c2ccccc2)N1, the Potency is reported as 14.1 µM (active).
In the case of Fc1ccc2[nH]c3c(N4CCSCC4)ncnc3c2c1, the Potency is reported as 6.31 µM (active).
In the case of Fc1ccc2[nH]c3c(N4CCN(Cc5ccc6c(c5)OCO6)CC4)ncnc3c2c1, the Potency is reported as 2.51 µM (active).
In the case of Oc1ccc(/C=N/Nc2ccc(C(F)(F)F)cn2)cc1O, the Potency is reported as 3.55 µM (active).
With Cn1c(SCC(=O)N2CCCc3ccccc32)nc2ccccc2c1=O the Potency was 12.6 µM (active).
In the case of O=C(Cn1cnc2ccccc2c1=O)Nc1cccc(S(=O)(=O)N2CCCCC2)c1, the Potency is reported as 11.2 µM (active).
In the case of CSCCC1NC(=O)N(CC(=O)Nc2cccc(S(=O)(=O)N3CCCCCC3)c2)C1=O (configuration not stated), the Potency is reported as 11.2 µM (active).
For Cc1nc2sc(C(=O)c3ccccc3)c(N)c2c2c1CCCC2, the Potency was 25.1 µM (active).
In the case of Cc1c(Cl)c([N+](=O)[O-])nn1Cc1ccc(C(=O)N/N=C\c2cc(Cl)ccc2O)o1, the Potency is reported as 12.6 µM (active).
In the case of Cc1ccc2nc(-c3ccncc3)cc(C(=O)Nc3ccc(OC(F)F)cc3)c2c1, the Potency is reported as 8.91 µM (active).
For O=C(N/N=C/c1c(Cl)[nH]c2ccccc12)c1sc2ccccc2c1Cl, the Potency was 10 µM (active).
With Cc1ccc(C)c(NC(=O)C2Cc3ccccc3CN2C(=O)OCc2ccccc2)c1 (configuration not stated) the Potency was 10 µM (active).
For O=C(CC(O)(C(F)(F)F)C(F)(F)F)Nc1ccc(Cl)c(Cl)c1, the Potency was 5.01 µM (active).
For Cc1cccc(OCC(O)CN2CCN(CCN3C(=O)c4cccc5cccc(c45)C3=O)CC2)c1C (configuration not stated), the Potency was 8.91 µM (active).
With CCc1ccc2oc(-c3ccc(N)cc3)nc2c1 the Potency was 12.6 µM (active).
For Cc1ccc(Nc2nc(CSc3nnc(-c4ccncc4)n3-c3ccccc3C)cs2)cc1, the Potency was 10 µM (active).
In the case of CSc1nccc(NC(=O)c2ccc(C(C)(C)C)cc2)n1, the Potency is reported as 1.78 µM (active).
For CN(C)CC(O)COc1ccc(C(C)(C)c2ccc(OCC(O)CN(C)C)cc2)cc1 (configuration not stated), the Potency was 10 µM (active).
In the case of CCN(CC)C(CNC(=O)CSc1nnnn1-c1cccc(F)c1)c1ccco1 (configuration not stated), the Potency is reported as 25.1 µM (active).

CCCn1c(C)cc(-c2csc(NC(=O)CCc3nc4ccccc4c(=O)[nH]3)n2)c1C showed an activity change, negative = inhibition of -6.01% [at 8.37 µM].

Source: PubChem BioAssay AID651820 (National Center for Advancing Translational Sciences (NCATS), 2012)
